For 40 molecules, growth results are on record in PubChem BioAssay (NCI).

This is part of a sample that, as a whole, favours compounds with a hit. Of some 83,000 tested, about 20% had one in any assay.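 Activity criterion: percent growth below 10, measured after cells in 96-well plates were exposed to a single compound concentration for 48 hours.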 Unmarked numbers belong to inactive results. Calls of active or inactive are those of the source.

The subject of the assay is BT-549 breast. Kind of assay: NCI-60 one-dose screen, 48 h (100 = growth as untreated, 0 = no growth, -100 = all killed). Particulars: 10 µM. As to the method:
Growth inhibition of the BT-549 human tumor cell line is measured as a screen for anti-cancer activity. Cells are grown in 96 well plates and exposed to the test compound for 48 hours. Compounds are tested at a single concentration, which is 10^-5 M for most compounds. The reported endpoint is percent growth (GI% or GIPRCNT), where numbers from 0 - 100% represent growth inhibition, and numbers from -100% - 0 represent cell death. For example, a value of 40 represents 60% growth inhibition. A value of 0 means no net growth occurred over the course of the experiment. A value of -40 indicates 40% of cells at the beginning of the experiment died by the end of the experiment. A value of -100 means all cells are dead at the end of the experiment.
NCI-60 Human Tumor Cell Lines Screen was performed using the standard one-dose NCI protocol, which is described in more detail at https://dtp.cancer.gov/discovery_development/nci-60/default.htm.
Compounds with GIPRCNT values below 10 were considered active. Activity score was based on GIPRCNT using the following formula: […]
Score is 0 for GIPRCNT values of 100 or above, 50 for GIPRCNT values of 0, and 100 for GIPRCNT values of -100.
Consider `CCOC(=O)C(Cc1ccccc1)N1C(=O)/C(=C/N2N=C(c3ccc(OC)cc3)CC2c2ccc3ccccc3c2)SC1=S` (stereo not given), for which the growth was -6.78% (active).

Regarding `O=C(CNc1nc(-c2ccccc2)cs1)Nc1cccc([N+](=O)[O-])c1`, the growth is -73.1% (active).

On to `O=C1Nc2ccc(F)cc2/C1=C/c1cccc(OCc2ccccn2)c1`, for which the growth was 24.1%.

With `O/N=C(\CSc1nnc(-c2c[nH]c3ccccc23)n1-c1ccccc1)c1ccc(Br)cc1`, the growth is -72.7% (active).

Regarding `COc1ccc2c(c1)N=C(C(=O)O)/C2=C/c1sc(Nc2ccc(O)cc2)nc1O`, the growth was 55.4%.

As to `CC1=C(C(=O)OC(C)C)C(c2ccc(O)cc2)NC(=S)N1` (stereo not given), the growth was 82.7%.

As for `Cc1nn(-c2ccccc2)c2ncn(CC(=O)N/N=C/c3c[nH]c4ccccc34)c(=O)c12`, the growth is 99.4%.

Regarding `CCCCCCCCCCCCCCCCCCCC(=O)NCCc1c[nH]c2ccc(OC(=O)CCCC(=O)OCCOOCCOOCCOOCCOOCCOOCCOOCCOOCCOOCCOOCCOOCCOOCCOC)cc12`, the growth is -20.2% (active).

Regarding `O=C(Nc1cccc(-c2cn(-c3ccc4oc(=O)ccc4c3)nn2)c1)Nc1cc(C(F)(F)F)cc(C(F)(F)F)c1`, the growth was 3.59% (active).

`CN1C(=O)N(C)C2SC(N/N=C/c3cccs3)=NC21` (stereo not given): the growth was 21.4%.

Turning to `Cc1ccc(C(=O)CSc2nnc(-c3c[nH]c4ccccc34)n2-c2ccccc2)cc1`, the growth was 22.4%.

As for `CCOC(=O)CNC(=O)CN(Cc1ccccc1)C(=O)[C@@]1(C)CCC[C@]2(C)[C@H]3CC4C(C(C)C)=C[C@]3(CC[C@H]21)[C@@H]1C(=O)CCC(=O)[C@H]41`, the growth is 67.8%.

Consider `CC(=C(c1ccc(OCCN2CCCCCC2)cc1)c1ccc(OCCN2CCCCCC2)cc1)c1ccc(Cl)cc1`, for which the growth is -65.5% (active).

As to `CN(C(=O)c1ccc(C(F)(F)F)cc1C(F)(F)F)c1sc2c(c1C#N)CCC(=O)C2`, the growth is 20.8%.

`COc1ccc(C(=O)/C=C/c2ccc(Cl)c(C(F)(F)F)c2)cc1S(N)(=O)=O`: the growth is -82.3% (active).

As for `NC1=NC(c2ccccc2Cl)N=C(Nc2nn[nH]n2)N1` (stereo not given), the growth was 107%.

For the molecule `COc1ccc(-c2cc(C(=O)N=Nc3c(O)[nH]c4ccccc34)c3ccccc3n2)cc1`, the growth was 72.9%.

As to `Cc1ccc(C(C)C)cc1NC(=O)c1ccccc1N(C)C`, the growth is 102%.

In the case of `CN1CCN(c2ccc(Nc3nc(NCCCNC(=O)c4ccc(Cl)cc4)c4sccc4n3)cc2)CC1`, the growth is 80.1%.

Turning to `COc1ccc(-c2ccc(/C=N/NC(=O)c3[nH]c4ccc(Br)cc4c3-c3ccccc3)o2)cc1`, the growth is 75.6%.

Consider `COc1ccc(CCN2C(=O)/C(=C/c3csc(C#N)n3)SC2=S)cc1OC`, for which the growth was 24.5%.

For `COc1ccc2c3nc4cc(C)c(C)cc4nc3n(CCN(C)C)c2c1`, the growth is 39.4%.

Consider `COc1ccccc1C(=O)NNC(=O)CSc1nc2c(c(=O)[nH]1)CCCC2`, for which the growth is 101%.

For the molecule `Nc1nnc(-c2c[nH]c3ccc(F)cc23)c(-c2c[nH]c3ncccc23)n1`, the growth was 46.7%.

Regarding `CC1(c2ccccc2)NC(=O)N(CC(=O)Nc2ccc(C(=O)/C=C/c3ccccc3)cc2)C1=O` (stereo not given), the growth is 36%.

`Cc1ccc(/C=C/C(=O)c2ccc(NC(=O)CSc3nnc(-c4c[nH]c5ccccc45)n3-c3ccccc3)cc2)cc1`: the growth was 95.7%.

With `Cc1ccc(CNC(=O)Cc2ccc3c(c2)CN(C2CCC(=O)NC2=O)C3=O)cc1` (stereo not given), the growth is -46.4% (active).

Regarding `C=C1CCC2C3(C)COC(c4cc(F)cc(F)c4)OC3CCC2(C)C1C/C=C1/C(=O)OCC1O` (stereo not given), the growth was -81.1% (active).

Take `O=C(Cn1cc(CSc2nnc3oc4ccccc4n23)nn1)Nc1ccc(Br)cc1`: the growth was 92.1%.

As to `O=C(Cn1cc(CSc2nnc3oc4ccccc4n23)nn1)Nc1cccc(Cl)c1`, the growth is 83.1%.

For the molecule `COC[C@@H](CC(C)C)N=C1NC(=O)/C(=C/c2ccc3ncsc3c2)N1`, the growth was -10.9% (active).

Take `N#Cc1c(-c2ccc(Cl)cc2)cc(-c2ccccc2)nc1OCc1ccccc1`: the growth was 83.4%.

As for `CC(C)c1ccc(C(=O)Nc2sc3c(c2C(N)=O)CCC(=O)C3=O)cc1`, the growth was 107%.

In the case of `Cc1ccc(C(=O)Nc2ccc(-n3c(C)nc4c(cnn4-c4ccccc4)c3=O)cc2)cc1`, the growth is 59.2%.

In the case of `O=C(CSc1nnc(-c2ccc3nc(-c4ccccc4)[nH]c3c2)o1)Nc1ccc(Cl)cc1`, the growth was 55%.

Regarding `O=C(N/N=C/c1ccc(B(O)O)o1)c1[nH]c2ccc(Br)cc2c1-c1ccccc1`, the growth is 41%.

Turning to `CCN1CCN(c2ccc(NC(=O)Nc3ccc(-c4cc(C(=O)NC)c5ncccc5n4)cc3)cc2C(F)(F)F)CC1`, the growth was -96% (active).

On to `COc1ccc(CN2[C@H](C(=O)NCCCCCCC(=O)NO)Cc3c([nH]c4ccccc34)[C@H]2C2CC2)cc1`, for which the growth was 25.5%.

As for `COc1cccc(-c2ccnc(/N=C(\N)Nc3ccc(S(=O)(=O)Nc4nc(C)cc(C)n4)cc3)n2)c1`, the growth was 111%.

With `O=C(CNc1nc(-c2ccccc2)cs1)Nc1cccc(Cl)c1`, the growth is 25.8%.
